Consider 35 compounds from PubChem BioAssay AID2147 (National Center for Advancing Translational Sciences (NCATS), 2009).

The whole screen tested about 230,000 compounds, of which about 3,600 (1.6%) were called active. Another 15% or so got no clear call; they are omitted. Calls come from the whole dose curve; as a rule, active = well fitted inhibition curve with a large enough effect (not every such curve was filed as active); inconclusive = small, poorly fitted or top-dose-only effect, or another doubt; inactive = no such curve, though single readings can be large or run the other way. Shown is part of a subset that was picked to be rich in actives. A call without a number means that no potency is given here.
Note: nearly all actives have a fitted effect of over 50% in size.
Potency is the fitted concentration of half-maximal effect.

For the experiment, the target named is Lysine-specific demethylase 4E (Homo sapiens) (UniProt B2RXH2). Nature of the experiment: qHTS Assay for Inhibitors of Human Jumonji Domain Containing 2E (JMJD2E). To be noted: JMJD2E catalytic domain, FDH-coupled NADH fluorescence (FDH is formaldehyde dehydrogenase); series mostly up to 57.1 µM. The text has this: Assay Provider: Structural Genomics Consortium [SGC] Screening Center PI: Austin, C.P. Screening Center: NIH Chemical Genomics Center [NCGC] The fine interplay among methylation states of several lysine residues on the tails of histone proteins is a major determinant of the transcriptional state of the associated DNA coding regions and is commonly referred to as the histone code. Histone lysine demethylases catalyze the removal of methyl groups from methylated lysine sidechains on histones H3 and H4, thus antagonizing the reactions catalyzed by histone lysine methyltransferases. […] In search for novel inhibitors of JMJD2E demethylase, a member of the largest set of histone demethylases belonging to the Fe(II) and 2-oxoglutarate oxygenase (2OG) superfamily, we performed a quantitative high-throughput screen (Inglese 2006) by using an assay which utilizes a trimethylated peptide substrate corresponding to a fragment of histone H3 (sequence ARKme3STGGK) with detection of the formaldehyde co-product in real time by a formaldehyde dehydrogenase (FDH) coupled reaction. FDH catalyzes oxidation of formaldehyde to formic acid with the concomitant reduction of the non-fluorescent beta-nicotinamide adenine dinucleotide hydrate (NAD+) cofactor to the fluorescent NADH co-product. References: Inglese, J., Auld, D., Jadhav, A., Johnson, R., Simeonov, A., Yasgar, A., Zheng, W. and Austin, C. Proc Natl Acad Sci USA 2006, 103, 11473-11478. N. R. Rose, S. S. Ng, J. Mecinovic, B. M. Lienard, S. H. Bello, Z. Sun, M. A. McDonough, U. Oppermann and C. J. Schofield, J Med Chem, 2008, 51, 7053-7056. Sakurai, M., Rose, N., Schultz, L., Quinn, A., Jadhav, A., Ng, S., Oppermann, U., Schofield, C.J. and Simeonov, A. Mol BioSystems 2009, in press. S. Michael, D. Auld, C. Klumpp, A. Jadhav, W. Zheng, N. Thorne, C. Austin, J. Inglese and A. Simeonov, Assay Drug Dev Technol, 2008, 6, 637-657.
Sequence of Lysine-specific demethylase 4E (Homo sapiens) (B2RXH2 1-337 limits assumed): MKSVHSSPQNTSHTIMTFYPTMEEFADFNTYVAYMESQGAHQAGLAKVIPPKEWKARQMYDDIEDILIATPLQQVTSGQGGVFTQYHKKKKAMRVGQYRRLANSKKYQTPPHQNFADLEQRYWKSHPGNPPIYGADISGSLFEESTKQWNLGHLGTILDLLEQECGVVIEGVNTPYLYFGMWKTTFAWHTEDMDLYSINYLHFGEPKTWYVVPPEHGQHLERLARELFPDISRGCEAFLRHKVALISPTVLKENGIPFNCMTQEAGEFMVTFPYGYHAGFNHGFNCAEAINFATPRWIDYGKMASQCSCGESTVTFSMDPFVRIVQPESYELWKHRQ
Reagents and Controls: Ferrous ammonium sulfate, (+)-sodium L-ascorbate, beta-nicotinamide adenine dinucleotide hydrate (NAD+), Tween-20, formaldehyde dehydrogenase from P. putida (FDH), and disodium 2-oxoglutarate were from Sigma (St. Louis, MO). Black solid-bottom 384-well or 1,536-well assay plates were from Greiner Bio-One (Monroe, NC). Enzyme was supplied by Prof. Udo Oppermann, SGC-Oxford. The catalytic domain of human JMJD2E (residues 1-337) was produced as an N-terminally His6-tagged protein in E. coli, and purified by Ni-affinity chromatography and size-exclusion chromatography, and stored in HEPES 50 mM/ NaCl 500 mM pH 7.5, as reported in Rose 2008. The trimethylated histone peptide substrate ARK(me3)STGGK was synthesized and HPLC-purified by the Tufts University Core Facility (Boston, MA). Substrate solution (Sakurai 2009) contained 50 uM ARK(me3)STGGK, 0.00025 U/uL FDH, 50 uM 2-oxoglutarate, 250 uM NAD+, 1 mM ascorbate, and 10 uM ferrous ammonium sulfate. Controls and plate map: Buffer (150 mM HEPES pH 7.5 containing 0.01% Tween-20) in columns 3 and 4 as negative control (no enzyme) and 100 nM JMJD2E final concentration in columns 1,2, and 5-48. Assay Steps: Enzyme and buffer solutions (3 uL) were dispensed into a 1,536-well Greiner black solid-bottom assay plate. The library compounds (23 nL) were transferred using a Kalypsys pintool equipped with 1,536-pin array. The plate was incubated at room temperature (15 min), and then a 1 uL aliquot of substrate solution was added to initiate the reaction. The plate was transferred to ViewLux imager where an initial reading using standard UV optics (Ex 340 nm, Em 450 nm) was obtained. The plate was then removed from the reader, incubated for 30 minutes at room temperature, and returned to the reader for a second fluorescence reading. A fully automated robotic screening system (Kalypsys Inc, San diego, CA) was used to perform the above steps as described previously (Michael 2008). […]
Take `c1cncc(CNC2=NCCC2)c1`: the Potency result is “inactive”. Next, `CC/C(=N\NC(=O)c1ccccc1O)c1c(O)n(Cc2ccccc2)c(=O)[nH]c1=O`: 25.1 µM (active). With `O=C(OCC1O[C@@H](OC(=O)c2cc(O)c(O)c(O)c2)[C@@H](OC(=O)c2cc(O)c(O)c(O)c2)[C@@H](OC(=O)c2cc(O)c(O)c(O)c2)[C@@H]1OC(=O)c1cc(O)c(O)c(O)c1)c1cc(O)c(O)c(O)c1` (stereo not given in full), the Potency is 3.16 µM (active). Next, `CC1=C(C(=O)Nc2ccccc2)S(=O)(=O)CCO1`: “inactive”; `COc1ccccc1N1CCN(C(CNC(=O)Oc2ccccc2)c2cccnc2)CC1` (stereo not given): “inactive”.

On to `O=C(Cn1c(=O)n(CC2CS2)c2ccccc21)N1CCCCC1` (stereo not given), for which the Potency result was “inactive”. Regarding `COc1cccc(CN2CCCC(C(=O)c3ccccc3SC)C2)c1O` (stereo not given), the Potency result is “inactive”. Regarding `COc1ccc(C(=O)CC2C(=O)N(C)C(=O)N(C)C2=O)cc1`, the Potency result is “inactive”. Next, `CC1CCCCN1Cc1cccnc1` (stereo not given): 20 µM (active); `CCCCC/C=C\C/C=C\C/C=C\C=C\[C@H](CCCC(=O)O)OO`: “inactive”; `CN(C)CC1CCCCC1OC(=O)c1ccc(Cl)c(Cl)c1` (stereo not given): “inactive”. `CNCC[C@H](Oc1ccc(C(F)(F)F)cc1)c1ccccc1`: the Potency entry was “inactive”. Turning to `CC1=C2C(=O)C3C(CC=C4CC(OC5OC(O)C(O)C(O)C5CO)CCC43C)C2CCC12OC1CC(C)CNC1C2C` (stereo not given), the Potency result is “inactive”. In the case of `C[C@H]1CC[C@@]2(NC1)O[C@@H]1C[C@H]3[C@@H]4CC=C5C[C@@H](O)CC[C@]5(C)[C@@H]4CC[C@]3(C)[C@@H]1[C@@H]2C`, the Potency entry is “inactive”.

Turning to `C[C@]12CC[C@@H]3C(=CCc4cc(O)ccc43)[C@@H]1CCC2=O`, the Potency entry was “inactive”.

In the case of `CNC(C)[C@@H](O)c1ccccc1` (stereo not given in full), the Potency entry is “inactive”.

In the case of `COC1=C[C@]23CCCN2CCc2cc4c(cc2[C@@H]3[C@@H]1O)OCO4`, the Potency entry was “inactive”. `N#Cc1c(Cl)c(Cl)c(Cl)c(C#N)c1Cl`: the Potency result is “inactive”.

For the compound `Cc1ccc(N2C(=O)NC(=O)C(CCc3ccncc3)(Cc3cccc(Cl)c3Cl)C2=O)cc1` (stereo not given), the Potency result was “inactive”. With `O=C(COC(=O)c1ccccc1)Nc1ccc(Cl)cc1C(=O)c1ccccc1`, the Potency entry was “inactive”. `CC(=O)c1c(O)c(C)c(O)c(Cc2c(O)c3c(c(C(=O)/C=C\c4ccccc4)c2O)OC(C)(C)C=C3)c1O`: the Potency was 20 µM (active). Consider `Cc1cccc(OP(=O)(Oc2cccc(C)c2)OC(c2ccccc2)C(F)(F)F)c1` (stereo not given), for which the Potency result is “inactive”. As for `CC[C@H]1CN2CCc3cc(OC)c(OC)cc3[C@@H]2C[C@@H]1C[C@H]1NCCc2cc(OC)c(OC)cc21`, the Potency entry is “inactive”. Then `CNC(=O)O/N=C(\N)Cc1csc2ccc(Cl)cc12`, with “inactive”; and `COc1cccc(N2C(=O)NC(=O)/C(=C\c3ccc([N+](=O)[O-])s3)C2=O)c1`, with 17.8 µM (active); and `O=c1oc2ccccc2c(O)c1C(c1ccccc1O)c1c(O)c2ccccc2oc1=O`, with “inactive”. Next, `O=c1[nH]c(=O)n(Cc2ccccc2)c(O)c1/C=N/Nc1c(F)c(F)c(F)c(F)c1F`: “inactive”; `Cc1cccc(N2C(=O)NC(=O)/C(=C\c3cnn(-c4ccccc4)c3)C2=O)c1`: “inactive”; `C/C(=C\C=C/[C@@H](C)C(=O)O)[C@H]1CN[C@H](C(=O)O)[C@@H]1CC(=O)O`: 12.6 µM (active). Next, `Fc1ccc(C2N3CCCN23)cc1` (stereo not given): “inactive”. For `Cc1ccccc1N1C(=O)NC(=O)/C(=C\c2cc(C)n(C)c2C)C1=O`, the Potency result is “inactive”. For `CN(C)C1C(=O)C(C(N)=O)=C(O)[C@@]2(O)C(=O)C3=C(O)c4c(O)cccc4[C@@](C)(O)C3C[C@@H]12` (stereo not given in full), the Potency was 10 µM (active).

Consider `CCOC(=O)C1SC2(C(F)(F)C(F)F)CC1(O)c1c(c(OC)c3occc3c1OC)O2` (stereo not given), for which the Potency entry was “inactive”. Regarding `C[N+]12CN3CN(CN(C3)C1)C2`, the Potency entry is “inactive”. For the compound `CCC(=NCCc1ccccc1)c1c(O)n(C2CCCCC2)c(=O)[nH]c1=O`, the Potency entry was “inactive”.
